Assay outcomes from PubChem BioAssay.
Hits are enriched below; roughly 7.6% of the tested compounds scored in any of these assays.
RORgamma inh: inhibitors of mouse ROR gamma transcriptional activity; P51450; Drosophila S2 Gal4-RORgamma UAS-luciferase reporter, 20 h; Potency, µM (series often up to 53.6 µM), for inactives: at the top dose activity change, negative = inhibition, actives largely listed as inhibitors; actives 5.4% (n = 310,000); AID 2551; also: potency is read from the fitted curve at half-maximal effect; % is scaled to controls: 0 for no effect and ±100 for the full control effect; nearly all actives have a fitted effect of over 60% in size
Target sequence (P51450 whole entry, looked up, the tested form may be a part): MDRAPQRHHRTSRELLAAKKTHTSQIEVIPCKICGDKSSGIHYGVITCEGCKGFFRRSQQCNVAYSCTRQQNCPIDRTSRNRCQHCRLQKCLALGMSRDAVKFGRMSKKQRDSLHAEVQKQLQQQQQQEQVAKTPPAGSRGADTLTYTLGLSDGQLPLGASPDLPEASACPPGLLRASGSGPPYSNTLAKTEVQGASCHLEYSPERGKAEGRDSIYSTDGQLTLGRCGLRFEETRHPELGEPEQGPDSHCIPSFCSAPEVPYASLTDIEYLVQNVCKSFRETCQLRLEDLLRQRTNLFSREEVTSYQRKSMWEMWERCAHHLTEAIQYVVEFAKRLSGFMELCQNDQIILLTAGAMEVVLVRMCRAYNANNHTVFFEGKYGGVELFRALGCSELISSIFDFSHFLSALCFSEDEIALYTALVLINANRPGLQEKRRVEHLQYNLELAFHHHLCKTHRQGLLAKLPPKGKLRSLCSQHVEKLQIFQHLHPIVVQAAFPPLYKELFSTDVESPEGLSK
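Compounds are pin-transferred onto Drosophila Schneider cells expressing a copper-inducible Gal4–ROR gamma transactivation domain fusion. After 1 hr, copper sulfate is added to 700 uM final; luciferase is read 20 hr later.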
BRCA1 expr up: BRCA1 expression activation. Potency, µM (doses to about 46.1 µM), for the others: at the top dose activation, actives largely listed as activators. actives 1.1% (n = 380,000). AID 624202. MCF7-BRCA1-FFLuc reporter, luminescence, 48 h; response scale: scaled: vehicle 0%, 10 µM genistein 100%; also: potency is read from the fitted curve at half-maximal effect; nearly all actives have a fitted effect of over 80% in size
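Luminescence from a BRCA1-driven firefly luciferase in MCF7 cells was the read-out, taken 15 min after substrate addition following 48 h compound exposure at 37 °C. Data were normalized to a 10 microM genistein control and DMSO vehicle.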
Giardia kill: Giardia lamblia killing. Giardia lamblia trophozoite viability. activity change, % at 7.66 µM, hits read low. actives 0.15% (n = 340,000); in the data active = activity change below about -80%; inconclusive = between about -30% and that limit;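 also: parasites exposed to compound for two days anaerobically before the ATP read; % is scaled to controls: 0 for no effect and ±100 for the full control effect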
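Media and compound were dispensed first, then trophozoites at 100 cells/well; plates sat 48 hrs at 37 deg C without oxygen before ATP luminescence reagent was added and read after 15-30 min at room temperature.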
ELG1 repair inh: inhibitors of ELG1-dependent DNA repair in HEK293T cells | actives 2.3% (n = 330,000) | HEK293T ELG1-luciferase reporter, luminescence, 16 h; DNA damage induced by 5-fluorouridine | Potency, µM (titrated, usually from 46.1 µM), for the others: top-dose activity change, negative = inhibition, most hits filed as inhibitors; also: potency is read from the fitted curve at half-maximal effect; % is scaled to controls: 0 for no effect and ±100 for the full control effect; nearly all actives have a fitted effect of over 55% in size
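In this reporter screen, reduction of luminescence relative to DMSO vehicle indicated activity. Compounds and 5-fluorouridine were added together to 2,000 cells per well, incubated for 16 hr at 37 °C, then developed with ONE-Glo.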
Gal4-VP16 FLuc: Gal4-VP16 reporter inhibition counter-screen. Drosophila S2 Gal4-VP16 UAS-luciferase, luminescence, 20 h. Potency, µM (series often up to 53.6 µM), for the others: at the top dose activity, negative = inhibition, usual class: inhibitors. actives 3.5% (n = 310,000). AID 2546;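 also: Gal4-VP16 expression switched on by copper sulfate through the metallothionein promoter; potency is read from the fitted curve at half-maximal effect; % is scaled to controls: 0 for no effect and ±100 for the full control effect; nearly all actives have a fitted effect of over 50% in size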
p53 reactivation: restores transcriptional activity of mutant p53; Potency, µM (series often up to 92.2 µM), for inactives: at the top dose activity change, positive = activation, most hits filed as activators; actives 0.063% (n = 320,000); H1299 p53-A138V BP100-luciferase reporter, luminescence, 24 h; also: potency is read from the fitted curve at half-maximal effect; % of control where 0% means no effect; nearly all actives have a fitted effect of over 45% in size
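H1299 (p53-null), stable ts p53-A138V + BP100-Luc; 1000 cells/well, Opti-MEM/10% FBS; cpd 4 pt, 1:5; 24 h, 37 deg C, 5% CO2; detection reagent 10 min RT; luminescence.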
Starred values were filed as active, the others as inactive; ? = inconclusive; . = no result shown; [ ] = another dose, or the depositor's remark. Unless noted, calls follow the shape of the dose curve; as a rule, active = well fitted curve in the direction sought with a large enough effect; inconclusive = small, poorly fitted or top-dose-only effect, or another doubt; inactive = no such curve, though single readings can be large; an effect the other way counts as inactive or inconclusive.

SMILES	RORgamma inh	BRCA1 expr up	Giardia kill	ELG1 repair inh	Gal4-VP16 FLuc	p53 reactivation
CCn1c(=O)c(C(=O)NNC(=O)c2ccc(Cl)cc2Cl)c(O)c2ccccc21	10µM*	-8%	0	-3%	?	10%
Cc1ccc(CS(=O)(=O)c2ccccc2-c2nnc(-c3ccc(Cl)cc3)o2)cc1	-4%	-20%	-2	1%	-13%	-5%
COc1ccc(C2c3c(ncn(CCN4CCOCC4)c3=N)Oc3ccc4ccccc4c32)cc1OC (centres undefined)	-108%	-28%	-9	-13%	13µM*	-2%
O=C(Nc1nc2c(F)cc(F)cc2s1)c1ccc([N+](=O)[O-])o1	-32%	-26%	-86*	?	?	?
COc1cccc(-n2c(SCC(=O)Nc3c(C)cc(C)cc3C)nc3c([nH]c4ccccc43)c2=O)c1	.	-56%	.	.	.	.
CSc1nc2ccc3nc(NC(=O)c4ccc(C)cc4)sc3c2s1	-15%	0%	-14	11%	-6%	10%
CCc1ccccc1Nc1nc2ccccc2n1C	10µM*	50%	-17	-4%	?	-1%
Cc1ccccc1OCC(=O)NC(=S)Nc1cccc2cc(O)ccc12	-58%	-20%	-13	12%	?	-2%
C/C(=N\NC(=S)NC1CCCCC1)c1ccc(O)cc1	4.5µM*	-40%	-15	?	?	9%
CN1CCN(C(=S)NC(=O)c2ccccc2Br)CC1	7.1µM*	13%	37	13%	11µM*	-9%
COC(=O)C(=Cc1ccc(OCc2ccc([N+](=O)[O-])cc2)c(OC)c1)C(=O)OC	16µM*	-75%	-5	?	-9%[0.365 µM]	?
CCn1ccnc1CN1CCc2c([nH]c3ccccc23)C1C(C)(C)C (centres undefined)	4.5µM*	-26%	16	-14%	?	-3%
CCCCN(CCCC)C(=S)NC(=O)c1ccccc1Cl	0.71µM*	-23%	1	-3%	2µM*	-6%
O=C(CCC(=O)OCCCC(F)(F)C(F)(F)F)Nc1ccc(Cl)cc1Cl	8%	-32%	6	-1%	-6%	-2%
O=C(Nc1nc(-c2ccccn2)cs1)c1cc(Cl)ccc1[N+](=O)[O-]	1.1µM*	-61%	0	?	2.8µM*	35µM*
Cc1c(C(=O)NCc2ccc3c(c2)OCO3)oc2ccc(S(=O)(=O)N3CCCCCC3)cc12	7%	-51%	0	.	-8%	.
O=C1Nc2cccnc2N(C(=O)CCl)c2ccccc21	?	-82%	-20	21µM*	-22%	-20%
O=C(Nc1ccc(Cl)cc1)C1CCCN1C(=O)NCc1ccccc1 (centres undefined)	25%	-2%	-17	11%	12%	-4%
CN(c1ccccc1)c1cc(Br)nc(Br)c1	.	-8%	-1	.	.	.
O=S(=O)(NC(=NCc1ccccc1)c1ccccc1)c1ccc(Br)cc1	23%	-14%	0	-8%	-14%	19%
COc1ccccc1NC(=O)Cn1nnc(-c2ccccc2NC(=O)c2cnccn2)n1	-18%	-4%	-17	7%	-8%	-1%
Cc1cc(C)c(NC(=O)COC(=O)Cc2cccs2)c(C)c1	.	-9%	-3	3%	.	5%
COc1ccc(/C=N/NC(=O)c2cc(C)oc2C)cc1OCc1ccccc1	10µM*	-46%	18	?	?	2%
COc1ccc(NC(=S)NC(=O)/C=C/c2ccccc2)cc1	7.1µM*	65%	-22	2%	7.1µM*	.
CCOc1ccccc1NC(=S)NCCc1ccccc1	1.3µM*	-4%	-4	-29%	5µM*	-4%
SMILES	RORgamma inh	BRCA1 expr up	Giardia kill	ELG1 repair inh	Gal4-VP16 FLuc	p53 reactivation
COc1ccc(C(=O)NCCN(C)C)c2nc3ccccc3cc12	.	-86%	8	.	.	.
CCCCCCn1ccc(=N)cc1	-36%	-59%	2	3.7µM*	7.1µM*	1%
CN1OC[C@@H]2CN(S(=O)(=O)c3cccc4ccccc34)[C@H](c3ccc(-c4cccnc4)cc3)C[C@@H]21	.	-18%	.	.	.	.
CCCSc1cc(N2CCN(C)CC2)nc(-c2ccc(OC)cc2)n1	1%	-20%	-1	-16%	-6%	-6%
O=C(Cc1cccs1)N/N=C/C=C\c1ccco1	?	76%	4	?	?	14µM*
O=C(COc1ccc(F)cc1)N/N=C/c1cccc2cccnc12	.	-24%	?	.	.	.
CC(=O)c1cccc(NC(=O)c2cnn3ccccc23)c1	-20%	3.5µM*	12	?	-10%	?
C=C(C)CSc1cc(C)nc2c(-c3ccccc3)c(C)nn12	11µM*	-2%	5	?	?	3%
Cc1cc(C)cc(C(=O)NCC(=O)N2CCC(C(N)=O)CC2)c1	.	-2%	23	?	.	-4%
CC(C)Cn1c(-c2csc(C(C)C)c2)n[nH]c1=S	2µM*	1%	24	3%	-25%[10 µM]	0%
O=C(Cn1cnc2ccccc2c1=O)NCCC(=O)N1CCN(Cc2ccccc2)CC1	-2%	1%	16	-2%	-5%	0%
Cn1nnnc1NC(=O)c1ccccc1Cl	.	1%	-15	7%	.	.
CC1CCCC(NC(=O)COC(=O)CCC2CCCC2)C1C (centres undefined)	-6%	18%	9	3%	0.56µM*	-5%
CC(C)(C)c1ccc(C(=O)NC(=S)NCc2cccnc2)cc1	-5%	-31%	-17	10%	-11%	19%
CC(C)(C)OC(=O)NNC(=S)NCc1ccc(Cl)cc1	14µM*	-3%	42	-4%	?	-7%
CCCC[C@@H]1CNC(=S)N1CCCc1cc(OC)c(OC)c(OC)c1	8.9µM*	-7%	-4	?	?	-4%
COC(=O)c1sc(NC(=O)c2cc3c(s2)CCCC3)nc1C	1.8µM*	12%	-16	?	?	-7%
CCN(CC)S(=O)(=O)c1ccc(N2CCOCC2)c(NC(=O)c2ccc3ccccc3c2)c1	17%	-23%	-5	15µM*	-7%	1%
O=[N+]([O-])c1ccccc1S(=O)(=O)NCc1ccco1	-12%	2%	-3	-10%	19%	5%
Cc1cc(C(=O)COC(=O)c2ccc([N+](=O)[O-])o2)c(C)n1CC1CCCO1 (centres undefined)	20µM*	48%	?	14%	1%	4%
C=CCn1c(C)c(C(C)=O)cc(NC(=O)c2ccccc2)c1=O	1%	0%	-1	-29%	-8%	-1%
